Assays:
[1] = molecular target: G protein-coupled receptor kinase 5 (Homo sapiens) (UniProt P34947); conditions: at 1 µM
[2] = molecular target: G protein-coupled receptor kinase 6 (Homo sapiens) (UniProt P43250); conditions: at 1 µM
Chain of G protein-coupled receptor kinase 6 (Homo sapiens) (P43250 whole entry, looked up): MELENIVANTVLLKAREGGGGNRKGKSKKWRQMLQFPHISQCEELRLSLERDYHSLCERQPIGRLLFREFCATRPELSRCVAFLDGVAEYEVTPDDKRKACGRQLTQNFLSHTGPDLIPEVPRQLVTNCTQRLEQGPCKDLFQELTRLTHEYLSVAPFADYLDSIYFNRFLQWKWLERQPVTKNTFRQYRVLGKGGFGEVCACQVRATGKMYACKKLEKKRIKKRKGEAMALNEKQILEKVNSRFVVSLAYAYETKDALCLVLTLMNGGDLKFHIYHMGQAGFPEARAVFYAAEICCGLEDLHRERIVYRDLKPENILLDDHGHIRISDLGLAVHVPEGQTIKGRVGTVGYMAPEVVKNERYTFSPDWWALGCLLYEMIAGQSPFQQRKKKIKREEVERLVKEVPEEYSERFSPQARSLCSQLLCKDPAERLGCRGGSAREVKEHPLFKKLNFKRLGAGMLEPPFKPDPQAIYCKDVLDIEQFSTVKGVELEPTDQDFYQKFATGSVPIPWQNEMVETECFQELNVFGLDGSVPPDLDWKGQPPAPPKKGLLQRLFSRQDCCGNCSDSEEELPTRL

Chain of G protein-coupled receptor kinase 5 (Homo sapiens) (P34947 whole entry, looked up): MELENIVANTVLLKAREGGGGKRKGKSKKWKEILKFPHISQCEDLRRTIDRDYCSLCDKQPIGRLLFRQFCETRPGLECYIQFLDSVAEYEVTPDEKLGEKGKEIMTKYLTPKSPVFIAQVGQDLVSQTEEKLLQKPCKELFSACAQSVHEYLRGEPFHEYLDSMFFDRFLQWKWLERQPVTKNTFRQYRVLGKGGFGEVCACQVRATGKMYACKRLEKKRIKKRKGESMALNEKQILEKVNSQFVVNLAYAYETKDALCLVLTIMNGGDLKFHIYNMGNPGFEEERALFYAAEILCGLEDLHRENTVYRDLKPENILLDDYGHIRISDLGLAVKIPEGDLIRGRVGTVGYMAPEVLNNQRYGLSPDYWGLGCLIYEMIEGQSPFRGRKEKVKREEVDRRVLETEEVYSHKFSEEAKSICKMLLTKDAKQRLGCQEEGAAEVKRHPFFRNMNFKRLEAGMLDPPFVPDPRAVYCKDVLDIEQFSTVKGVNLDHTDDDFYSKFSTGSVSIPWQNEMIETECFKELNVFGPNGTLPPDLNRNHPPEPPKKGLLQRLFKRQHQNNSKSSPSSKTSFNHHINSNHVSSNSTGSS

CO[C@@H]1[C@H](N(C)C(=O)c2ccccc2)C[C@H]2O[C@]1(C)n1c3ccccc3c3c4c(c5c6ccccc6n2c5c31)C(=O)NC4
residual activity [1]: 82%
residual activity [2]: 79%

CCCC(=O)Oc1ccc2[nH]c(C(=O)c3cc4ccccc4[nH]3)cc2c1
residual activity [1]: 104%
residual activity [2]: 93%

N#CC(C#N)=C(N)/C(C#N)=C/c1ccc(O)cc1
residual activity [2]: 94%

Cc1cc(Nc2nc(-c3ccccc3)nc3ccccc23)n[nH]1
residual activity [2]: 76%

O=C(NC(NC(=S)Nc1ccc(F)c([N+](=O)[O-])c1)C(Cl)(Cl)Cl)C(c1ccccc1)c1ccccc1 (stereo not drawn)
residual activity [1]: 90%
residual activity [2]: 100%

CN(C)CCCn1cc(C2=C(c3c[nH]c4ccccc34)C(=O)NC2=O)c2ccccc21
residual activity [1]: 61%
residual activity [2]: 87%

O=C(O)/C=C/c1cc(Br)c(Br)c(Br)c1Br
residual activity [2]: 99%

CC[n+]1c(/C=C/N(C)c2ccccc2)n(-c2ccccc2)c2ccc(-c3nc4ccccc4s3)cc21
residual activity [1]: 108%
residual activity [2]: 101%

From ChEMBL document CHEMBL2218924, “A broad activity screen in support of a chemogenomic map for kinase signalling research and drug discovery” (Biochem J, 2013)
